PubChem BioAssay (NCATS)
Results filed as inconclusive are left out. Active and inactive are the calls of the source. Unless noted, the call rests on the fitted dose curve; in most records, active means well fitted curve in either direction with a large enough effect (not every such curve was filed as active); inconclusive means small, poorly fitted or top-dose-only effect, or another doubt; inactive means flat fitted curve, though single readings scatter.

Legend:
[1] = biological target: Lysosomal acid glucosylceramidase (Homo sapiens) (UniProt P04062); experiment: Glucocerebrosidase-p2 (AID 348; in the data active means potency below about 10 µM; further: potency means the concentration at half of the fitted maximal effect); conditions: purified GBA, blue fluorogenic substrate, 40 min
Method in brief: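 Compounds titrated from 0.6 nM upwards against 0.2 nM enzyme in pH 5.9 citric acid/KH2PO4, taurocholate, tween-20; blue fluorogenic substrate 80 uM, 40 min room temperature, stopped and read Ex 365/Em 440 for AC50.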

[2] = AP1 Signaling Pathway (AID 357); conditions: ME-180 AP-1-bla reporter, EGF-induced, beta-lactamase ratio, 5 h; at 7.69 µM (top of the series) unless noted; further: on the % scale 0 is the no-effect control and ±100 the full control effect
Method in brief: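 ME-180 cells with beta-lactamase reporter under AP-1 response element, stimulated with EC50 EGF; compounds tested in titration series, 5 h at 37 °C. CCF4 substrate added 2.5 h at room temperature; 460/530 nm emission ratio gave %activity and AC50.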

[3] = biological target: Cytochrome P450 1A2 (Homo sapiens) (UniProt P05177); experiment: p450-cyp1a2 (AID 410; calls by dose curve; further: potency means the concentration at half of the fitted maximal effect;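 on activity change, negative = inhibition: -100% = full effect of reference inhibitor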); conditions: recombinant CYP1A2, luciferin-ME demethylation, luminescence; series mostly up to 57 µM
Method in brief: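 Inhibition was calculated relative to 57 uM furafylline (full inhibition). The reaction used human CYP1A2 at 20nM with Luciferin-ME at its Km, 100uM, driven by an NADPH-regenerating system for 60 min at room temperature.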

[4] = NFAT Signaling Pathway (AID 444); conditions: Jurkat NFAT-bla M1, carbachol, beta-lactamase ratio, 5 h; at 7.69 µM (top of the series) unless noted;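 further: carbachol stimulus at about its EC50 of 1 µM final; on the % scale 0 is the no-effect control and ±100 the full control effect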
Method in brief: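 Read-out: CCF4 FRET ratio (460 nm/530 nm) after 1 h RT dye loading, used for %activity and AC50 from titration series. Cells: Jurkat NFAT-β-lactamase/M1 line, treated with compound plus 1 uM carbachol for 5 h, 37 °C.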

[5] = Stat Signaling Pathway (AID 446); conditions: ME-180 SIE beta-lactamase reporter, IL-6 stimulated, 5 h; at 7.69 µM (top of the series) unless noted;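 further: ME-180 cervical cancer cells given 40 pM IL-6 alongside compound; SIE-controlled beta-lactamase reporter measured as 460/530 nm FRET emission ratio; on the % scale 0 is the no-effect control and ±100 the full control effect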
Method in brief: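 ME-180 SIE-bla cells; overnight plating; cpd + IL-6 40 pM, 5 h, 37 C; LiveBLAzer 2.5 h RT; 460/530 nm emission ratio. Normalized to 300 pM IL-6 and 125 nM JAK inhibitor controls.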

[6] = biological target: Glucocorticoid receptor (Homo sapiens) (UniProt P04150); experiment: GR-EFC Redistribution (AID 451; calls by dose curve; further: potency means the concentration at half of the fitted maximal effect); conditions: CHO-K1 GR-EFC translocation, beta-gal luminescence, 2 h
Method in brief: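 Translocation of GR-ED fusion to nuclear EA restores b-gal, read by luminescence after 1 h room-temperature detection. Engineered CHO-K1 biosensor cells, 1,000/well, exposed 2 h at 37 C to titrations up to 46 uM final.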

[7] = biological target: Mitogen-activated protein kinase 10 (Mus musculus) (UniProt Q61831); experiment: JNK3 AlphaScreen Assay (AID 530); conditions: JNK3 lysate, c-Jun phosphorylation; series mostly up to 57.1 µM;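 further: kinase came from lysate of stimulated human HepG2 cells; signal reports phosphorylation of biotinylated GST-cJun 1-79 at Ser73 with 10 µM ATP; on the % scale 0 is the no-effect control and ±100 the full control effect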
Method in brief: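 Room-temperature AlphaScreen kinase assay; pre-activated HepG2 lysate as JNK3 source, biotin-GST-cJun(1-79) substrate, 10 uM ATP, compound 15 min preincubation.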

[8] = biological target: 3',5'-cyclic-AMP phosphodiesterase 4B (Homo sapiens) (UniProt Q07343); experiment: qHTS Assay for Inhibitors of PDE-IV (AID 607; active means well fitted activation curve with a large enough effect in the main read-out, with a control signal flat, not every such curve was filed as active; further: % of control where 0% means no effect); conditions: HEK293 ACTOne CNG channel cells, membrane potential fluorescence; series mostly up to 22.9 µM
Method in brief: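 ACTOne HEK293 cells carry a modified cAMP-gated CNG channel and express endogenous PDE4; plated 1000 cells/well, compounds up to 22.9 uM final. Membrane-potential dye fluorescence (ex 535/em 590) was read; parental cells received 10 uM forskolin + 100 uM RO 20-1724.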

[9] = biological target: Cytochrome P450 3A4 (Homo sapiens) (UniProt P08684); experiment: qHTS Assay for Activators of Cytochrome P450 3A4 (AID 885; active means well fitted curve in the direction sought with a large enough effect; an effect the other way counts as inactive or inconclusive; further: nearly all actives have a fitted effect of over 65% in size; further: potency means the concentration at half of the fitted maximal effect); conditions: recombinant CYP3A4, Luciferin-PPXE luminescence, 60 min; series mostly up to 57.1 µM
Method in brief: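 20nM CYP3A4 + 25uM Luciferin-PPXE (=KM), 200mM KPO4; cpd 10 min RT; NADPH regen, 60 min RT; stop w/ detection buffer, 20 min; luminescence. Normalized to 57 uM ketoconazole.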

[10] = qHTS Assay for Lipid Storage Modulators (AID 1519; calls by dose curve); conditions: Drosophila S3 cells, BODIPY lipid droplet/cell ratio, laser cytometry, cells loaded with oleic acid; for activity change, negative = inhibition: at 57.5 µM (top of the series)
Method in brief: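 Cells seeded at 5,000 per well were treated with compounds over a concentration series and loaded with oleic acid (400 uM, as added). Lipid droplet fluorescence (488 nm excitation, 500-530 nm channel) was read by laser-scanning cytometry and normalized to 20 uM Triacsin C.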

[11] = Primary qHTS for small molecule stabilizers of the endoplasmic reticulum resident proteome: Secreted ER Calcium Modulated Protein (SERCaMP) assay (AID 1508630; active means well fitted curve in the direction sought with a large enough effect; an effect the other way counts as inactive or inconclusive; further: on the % scale 0 is the no-effect control and ±100 the full control effect); conditions: SH-SY5Y GLuc-SERCaMP (Gaussia luciferase released on ER calcium loss) secretion, thapsigargin, luminescence; series mostly up to 38.4 µM
Method in brief: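 GLuc-SERCaMP-expressing SH-SY5Y cells, pretreated 16 h with compound, are challenged with thapsigargin to empty ER calcium stores; after 4 h, coelenterazine is added directly to the medium and luminescence is imaged.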

[12] = biological target: Cytochrome P450 3A4 (Homo sapiens) (UniProt P08684); experiment: qHTS Assay for Inhibitors and Substrates of Cytochrome P450 3A4 (AID 884; active means well fitted curve in the direction sought with a large enough effect; an effect the other way counts as inactive or inconclusive; further: nearly all actives have a fitted effect of over 50% in size; further: potency means the concentration at half of the fitted maximal effect); conditions: recombinant CYP3A4, Luciferin-PPXE luminescence; series mostly up to 57.1 µM
Method in brief: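 20 nM human CYP3A4 with 25 uM Luciferin-PPXE (at KM) in 200 mM KPO4, preincubated 10 min with compound; NADPH regeneration started a 60 min RT reaction. Luciferin detected by luminescence, normalized to 57 uM ketoconazole as full inhibition.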

[13] = qHTS Assay for Identification of Small Molecule Agonists for Hypoxia Response Element Signaling Pathway (AID 914; active means well fitted activation curve with a large enough effect in the signal ratio, with a control signal flat, not every such curve was filed as active; the % refers to the signal ratio; further: % of control where 0% means no effect); conditions: ME-180 (cervical carcinoma) HRE-bla reporter, beta-lactamase ratio, CoCl2, 17 h; activation: stronger effect = higher value
Method in brief: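 HRE-bla ME-180 cells, overnight plating in Opti-MEM with 0.5% dialyzed FBS; cpd titration + EC50 CoCl2, 17 h, 37 degrees Celsius; CCF4 2.5 h RT; 460/530 nm ratio; AC50.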

[14] = Confirmation and Secondary Assay for Modulators of Hemoglobin Beta Chain Splicing at IVS2 654 locus (AID 910; active means well fitted curve in the direction sought with a large enough effect; an effect the other way counts as inactive or inconclusive;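 further: HeLa cells stably carrying EGFP split by mutant beta-globin IVS2-654 intron; % of control where 0% means no effect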); conditions: HeLa EGFP-654 splicing reporter, GFP fluorescence, 48 h; series mostly up to 38.3 µM
Method in brief: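 Readout: per-well total peak green fluorescence (488 nm ex, 500–520 nm em) from objects 5–250 µm, reflecting correct splicing of an EGFP-654 reporter. Compounds were applied for 2 days at 37 °C to overnight-plated HeLa EGFP-654 cells; controls were DMSO and 500 nM IVS2-654 PNA.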

[15] = Confirmation and Secondary Assay for Modulators of Hemoglobin Beta Chain Splicing at IVS2 705 locus (AID 930; active means well fitted curve in the direction sought with a large enough effect; an effect the other way counts as inactive or inconclusive;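 further: HeLa cells stably expressing the EGFP-705 splicing reporter; GFP fluorescence per well restored by corrected splicing of the IVS2-705 intron in EGFP; % of control where 0% means no effect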); conditions: HeLa EGFP-705 splicing reporter, GFP fluorescence, 48 h; series mostly up to 38.3 µM
Method in brief: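 Read-out: total peak GFP fluorescence per well (488 nm excitation, 500-520 nm emission) by laser-scanning cytometry. Cells: HeLa EGFP-705 splicing reporter, 2 days compound exposure in Optimem/2% FCS.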

[16] = measured here: cell count channel max response
[17] = measured here: lipid channel max response

Sequence of Glucocorticoid receptor (Homo sapiens) (P04150 whole entry, looked up, the tested form may be a part): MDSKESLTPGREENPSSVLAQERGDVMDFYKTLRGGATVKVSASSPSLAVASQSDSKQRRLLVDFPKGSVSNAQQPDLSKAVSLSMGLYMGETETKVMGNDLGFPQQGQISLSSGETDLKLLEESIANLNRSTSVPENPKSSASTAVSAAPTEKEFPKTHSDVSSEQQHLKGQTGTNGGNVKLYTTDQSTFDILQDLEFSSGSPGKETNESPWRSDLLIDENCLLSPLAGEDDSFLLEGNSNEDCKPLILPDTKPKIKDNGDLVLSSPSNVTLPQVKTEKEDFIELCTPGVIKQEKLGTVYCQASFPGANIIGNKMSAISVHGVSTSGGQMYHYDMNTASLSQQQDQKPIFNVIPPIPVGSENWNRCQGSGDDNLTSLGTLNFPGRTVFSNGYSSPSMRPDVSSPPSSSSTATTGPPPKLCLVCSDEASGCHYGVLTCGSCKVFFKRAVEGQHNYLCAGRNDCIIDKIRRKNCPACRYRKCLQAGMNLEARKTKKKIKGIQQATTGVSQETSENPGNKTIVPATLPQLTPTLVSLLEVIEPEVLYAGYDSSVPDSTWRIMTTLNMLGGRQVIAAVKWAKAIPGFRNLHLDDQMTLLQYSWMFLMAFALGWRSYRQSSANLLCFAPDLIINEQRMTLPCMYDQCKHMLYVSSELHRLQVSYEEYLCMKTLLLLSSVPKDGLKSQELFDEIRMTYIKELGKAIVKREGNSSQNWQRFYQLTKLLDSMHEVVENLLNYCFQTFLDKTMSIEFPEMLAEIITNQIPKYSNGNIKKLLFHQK
Sequence of Lysosomal acid glucosylceramidase (Homo sapiens) (P04062 whole entry, looked up): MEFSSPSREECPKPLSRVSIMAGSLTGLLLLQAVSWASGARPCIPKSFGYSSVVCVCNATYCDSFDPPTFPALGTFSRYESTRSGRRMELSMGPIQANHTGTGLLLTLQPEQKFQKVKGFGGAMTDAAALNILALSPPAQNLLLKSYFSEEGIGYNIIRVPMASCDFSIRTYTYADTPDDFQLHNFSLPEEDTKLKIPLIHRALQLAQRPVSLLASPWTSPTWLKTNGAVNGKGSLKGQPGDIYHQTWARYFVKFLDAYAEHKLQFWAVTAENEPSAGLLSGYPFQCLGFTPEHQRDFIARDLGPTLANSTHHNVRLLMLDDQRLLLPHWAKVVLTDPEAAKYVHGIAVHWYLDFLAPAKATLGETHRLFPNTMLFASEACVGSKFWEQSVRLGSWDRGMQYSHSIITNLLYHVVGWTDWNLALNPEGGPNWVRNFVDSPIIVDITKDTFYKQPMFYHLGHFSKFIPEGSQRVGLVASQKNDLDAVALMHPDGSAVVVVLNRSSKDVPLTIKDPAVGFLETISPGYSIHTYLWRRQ
Sequence of Cytochrome P450 1A2 (Homo sapiens) (P05177 whole entry, looked up): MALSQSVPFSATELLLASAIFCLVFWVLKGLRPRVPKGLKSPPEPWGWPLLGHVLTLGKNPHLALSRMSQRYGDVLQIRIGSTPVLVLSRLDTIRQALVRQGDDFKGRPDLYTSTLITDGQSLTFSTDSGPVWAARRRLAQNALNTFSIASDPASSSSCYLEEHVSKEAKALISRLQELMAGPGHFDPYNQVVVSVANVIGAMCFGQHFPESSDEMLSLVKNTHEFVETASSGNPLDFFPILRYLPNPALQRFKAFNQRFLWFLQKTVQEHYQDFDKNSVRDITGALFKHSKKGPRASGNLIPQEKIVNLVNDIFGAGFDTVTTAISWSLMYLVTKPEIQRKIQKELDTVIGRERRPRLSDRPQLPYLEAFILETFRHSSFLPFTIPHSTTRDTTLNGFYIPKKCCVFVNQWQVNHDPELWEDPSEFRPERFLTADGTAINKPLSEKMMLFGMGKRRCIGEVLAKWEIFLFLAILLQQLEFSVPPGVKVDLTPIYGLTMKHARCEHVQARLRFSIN
Sequence of Cytochrome P450 3A4 (Homo sapiens) (P08684 whole entry, looked up): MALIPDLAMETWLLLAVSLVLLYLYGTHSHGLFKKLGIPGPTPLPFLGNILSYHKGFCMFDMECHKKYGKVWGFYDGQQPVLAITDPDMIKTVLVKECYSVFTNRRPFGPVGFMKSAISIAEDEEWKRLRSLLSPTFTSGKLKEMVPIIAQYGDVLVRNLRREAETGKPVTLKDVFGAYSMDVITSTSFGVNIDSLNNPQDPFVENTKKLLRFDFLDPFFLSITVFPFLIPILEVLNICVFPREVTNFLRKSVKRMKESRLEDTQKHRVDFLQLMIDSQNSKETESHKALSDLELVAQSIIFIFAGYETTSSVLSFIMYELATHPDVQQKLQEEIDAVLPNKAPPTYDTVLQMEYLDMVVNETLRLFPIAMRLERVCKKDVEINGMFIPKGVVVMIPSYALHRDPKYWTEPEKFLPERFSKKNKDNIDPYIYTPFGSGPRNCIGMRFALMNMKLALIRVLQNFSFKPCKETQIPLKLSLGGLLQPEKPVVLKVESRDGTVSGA
Sequence of 3',5'-cyclic-AMP phosphodiesterase 4B (Homo sapiens) (Q07343 whole entry, looked up): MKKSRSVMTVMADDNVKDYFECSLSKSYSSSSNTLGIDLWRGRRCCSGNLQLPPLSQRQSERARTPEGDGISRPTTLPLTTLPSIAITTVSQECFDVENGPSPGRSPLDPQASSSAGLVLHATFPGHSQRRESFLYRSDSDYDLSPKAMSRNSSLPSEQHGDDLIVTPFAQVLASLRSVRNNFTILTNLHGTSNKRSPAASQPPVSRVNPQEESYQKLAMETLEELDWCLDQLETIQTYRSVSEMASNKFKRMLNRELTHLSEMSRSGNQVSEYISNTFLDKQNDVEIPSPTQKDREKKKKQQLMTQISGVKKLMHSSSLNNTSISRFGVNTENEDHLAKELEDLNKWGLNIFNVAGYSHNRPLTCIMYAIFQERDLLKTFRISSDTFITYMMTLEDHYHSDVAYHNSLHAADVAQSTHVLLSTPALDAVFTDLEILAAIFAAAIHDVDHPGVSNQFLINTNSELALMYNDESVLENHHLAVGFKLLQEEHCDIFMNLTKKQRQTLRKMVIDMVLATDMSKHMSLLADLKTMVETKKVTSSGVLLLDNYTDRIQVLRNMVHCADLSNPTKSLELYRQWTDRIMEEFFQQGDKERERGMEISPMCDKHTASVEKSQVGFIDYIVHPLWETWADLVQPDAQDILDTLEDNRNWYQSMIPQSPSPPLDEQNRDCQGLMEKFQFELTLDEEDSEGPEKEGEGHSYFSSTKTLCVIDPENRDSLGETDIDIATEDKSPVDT

CS(=O)(=O)N1CCC[C@@]2(CCN(c3ccccn3)C2)C1
inactive: Potency [1] > 11.4 µM | activity change, negative = inhibition [2] -9.92% | Potency [3] | activity change, negative = inhibition [4] -19.3% | activity, negative = inhibition [5] -8.41% | Potency [6] > 46 µM | outcome [7] | Potency [8] | Potency [9] | activity change, negative = inhibition [10] 2.29% | Potency [11]
-1.27%: max response [10, 16]
2.21%: max response [10, 17]

CC(C)NC(=O)N1CCCC2(CCN(S(=O)(=O)c3ccccc3)CC2)C1
inactive: Potency [1] > 11.4 µM | activity change, negative = inhibition [2] -4.26% | Potency [3] | activity change, negative = inhibition [4] -5.06% | activity, negative = inhibition [5] -5.18% | Potency [6] > 46 µM | outcome [7] | Potency [8] | Potency [9] | activity change, negative = inhibition [10] 4.51% | Potency [11]
active: Potency [12] 7.94 µM
26.7%: max response [10, 17]
20%: max response [10, 16]

O=C(c1cc(C(F)(F)F)cc(C(F)(F)F)c1)N1CCC[C@@]2(CCN(Cc3nccs3)C2)C1
26%: max response [10, 16]
28.9%: max response [10, 17]
active: Potency [3] 20 µM | Potency [12] 3.16 µM
inactive: Potency [1] > 11.4 µM | activity change, negative = inhibition [2] 4.84% | activity change, negative = inhibition [4] -21.5% | activity, negative = inhibition [5] -3.68% | Potency [6] > 46 µM | outcome [7] | Potency [8] | Potency [9] | activity change, negative = inhibition [10] 1.58% | Potency [11]

O=C(c1cccc(F)c1)N1CCC[C@@]2(CCN(c3ccncc3)C2)C1
active: Potency [12] 0.316 µM
20%: max response [10, 16]
inactive: Potency [1] > 11.4 µM | activity change, negative = inhibition [2] -0.222% | Potency [3] | activity change, negative = inhibition [4] -14.9% | activity, negative = inhibition [5] -5.12% | Potency [6] > 46 µM | outcome [7] | Potency [8] | Potency [9] | activity change, negative = inhibition [10] 6.94% | Potency [11]
29.4%: max response [10, 17]

CC(=O)N1CCC[C@@]2(CCN(c3ccncc3)C2)C1
14.8%: max response [10, 17]
8.59%: max response [10, 16]
inactive: Potency [1] > 11.4 µM | activity change, negative = inhibition [2] 2.82% | Potency [3] | activity change, negative = inhibition [4] 3.22% | activity, negative = inhibition [5] -0.448% | Potency [6] > 46 µM | outcome [7] | Potency [8] | Potency [9] | activity change, negative = inhibition [10] 2.25% | Potency [11]

COc1ccc(NC(=O)N2CC3(CCN(C(=O)c4ccc(OC)cc4)CC3)C2)cc1
inactive: Potency [1] > 11.4 µM | activity change, negative = inhibition [2] -11.7% | Potency [3] | activity change, negative = inhibition [4] 16.6% | activity, negative = inhibition [5] -5.3% | Potency [6] > 46 µM | outcome [7] | Potency [8] | Potency [9] | activity change, negative = inhibition [10] 3.98% | Potency [11]
17.6%: max response [10, 17]
12.3%: max response [10, 16]

O=C(c1ccco1)N1CCC2(CCCN(C(c3ccccc3)c3ccccc3)C2)CC1
13.5%: max response [10, 17]
10.3%: max response [10, 16]
active: Potency [3] 15.8 µM | activity change, negative = inhibition [4] -80.8%
inactive: Potency [1] > 11.4 µM | activity change, negative = inhibition [2] 26.1% | activity, negative = inhibition [5] 19.8% | Potency [6] > 46 µM | outcome [7] | Potency [8] | Potency [9] | activity change, negative = inhibition [10] 2.05% | Potency [11]

CS(=O)(=O)N1CCC2(CCCN(c3ccccn3)C2)CC1
inactive: Potency [1] > 11.4 µM | activity change, negative = inhibition [2] -3.01% | activity change, negative = inhibition [4] 4.17% | activity, negative = inhibition [5] 7.37% | Potency [6] > 46 µM | outcome [7] | Potency [8] | Potency [9] | activity change, negative = inhibition [10] 2.39% | Potency [11]
active: Potency [3] 25.1 µM
5.95%: max response [10, 16]
15.6%: max response [10, 17]

FC(F)(F)c1cc(CN2CCCC3(CCNCC3)C2)cc(C(F)(F)F)c1
2.14%: max response [10, 17]
-0.613%: max response [10, 16]
inactive: Potency [1] > 11.4 µM | activity change, negative = inhibition [2] 2.64% | Potency [3] | activity change, negative = inhibition [4] -4.7% | activity, negative = inhibition [5] 1.59% | Potency [6] > 46 µM | outcome [7] | Potency [8] | Potency [9] | activity change, negative = inhibition [10] 0.357% | Potency [11]

O=C(c1ccco1)N1CCC2(CC1)CN(c1ccccc1)C2
inactive: Potency [1] > 11.4 µM | activity change, negative = inhibition [2] -1.6% | Potency [3] | activity change, negative = inhibition [4] 28.4% | activity, negative = inhibition [5] -9.25% | Potency [6] > 46 µM | outcome [7] | Potency [8] | Potency [12] | activation [13] -3.45% | activity change, negative = inhibition [10] 6.46% | Potency [11]
15.8%: max response [10, 16]
25.8%: max response [10, 17]
active: Potency [9] 15.8 µM

Cc1noc(C)c1C(=O)N1CCC2(CCCN(c3ccccc3)C2)CC1
8.91%: max response [10, 16]
inactive: Potency [1] > 11.4 µM | activity change, negative = inhibition [2] -12.1% | Potency [3] | activity change, negative = inhibition [4] -9.55% | activity, negative = inhibition [5] -1.28% | Potency [6] > 46 µM | outcome [7] | Potency [8] | Potency [9] | activity change, negative = inhibition [10] -0.946% | Potency [11]
9.27%: max response [10, 17]

O=C(c1ccco1)N1CCC2(CC1)CN(c1ccc(-c3ccccc3)cc1)C2
-15.3%: max response [10, 16]
-11.7%: max response [10, 17]
inactive: Potency [1] > 11.4 µM | activity change, negative = inhibition [2] -23.8% | activity change, negative = inhibition [4] -4.82% | activity, negative = inhibition [5] -21.1% | Potency [6] > 46 µM | outcome [7] | Potency [8] | activity change, negative = inhibition [10] 2.85% | Potency [11]
active: Potency [3] 1 µM | Potency [9] 3.98 µM

COc1ccc(CNc2ccnc(-c3ccccc3C(F)(F)F)n2)c(OC)c1
3.1%: max response [10, 16]
inactive: Potency [1] > 11.4 µM | activity change, negative = inhibition [2] -17.1% | activity change, negative = inhibition [4] -5.1% | activity, negative = inhibition [5] 1.22% | Potency [6] > 46 µM | outcome [7] | Potency [8] | Potency [9] | outcome [14] | outcome [15] | activity change, negative = inhibition [10] 6.23% | Potency [11]
8.88%: max response [10, 17]
active: Potency [3] 15.8 µM | Potency [12] 3.16 µM
